Data published in PubChem BioAssay (NCI).
Compounds without any hit were thinned out: in the full panel of roughly 83,000, 20% have a hit.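 48-hour exposure, single concentration, 96-well plates; percent growth endpoint where 0 means no net growth. Active: below 10.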 Activity calls are given as the source filed them.

Tests used:
Assay in all cases: NCI-60 one-dose screen, 48 h (100 = growth as untreated, 0 = no growth, -100 = all killed)
Conditions in all cases: 10 µM unless noted
NCI-H226 lung = system: NCI-H226 lung
NCI-H322M lung = system: NCI-H322M lung
HOP-62 NSCLC = system: HOP-62 NSCLC
NCI-H460 lung = system: NCI-H460 lung
HOP-92 NSCLC = system: HOP-92 NSCLC
NCI-H522 lung = system: NCI-H522 lung
A549/ATCC NSCLC = system: A549/ATCC NSCLC
786-0 renal = system: 786-0 renal
COLO 205 colon = system: COLO 205 colon

Measured: growth

CC1CCN(CCCCCOc2ccc3oc4ccccc4c(=O)c3c2)CC1
inactive: NCI-H226 lung 90.6% | NCI-H322M lung 78.7% | HOP-62 NSCLC 98.6% | NCI-H460 lung 81.8% | HOP-92 NSCLC 83.7% | NCI-H522 lung 76.2% | A549/ATCC NSCLC 73.5% | 786-0 renal 75.7% | COLO 205 colon 58.5%

CC(=O)c1ccc(NC(=O)CSc2nnc(-c3cc(-c4ccc(C)cc4)nc4ccccc34)o2)cc1
inactive: NCI-H226 lung 58.7% | NCI-H322M lung 86.5% | HOP-62 NSCLC 17.6% | HOP-92 NSCLC 66.9% | NCI-H522 lung 23.2% | A549/ATCC NSCLC 48.9% | COLO 205 colon 77.4%
active: 786-0 renal 3.06%

C=C1C(=O)O[C@H]2[C@H]1CC/C(COC(=O)CCCCCCCCC(=O)OC/C1=C/CC[C@@]3(C)O[C@H]3[C@H]3OC(=O)C(=C)[C@@H]3CC1)=C\CC[C@@]1(C)O[C@@H]21
active: NCI-H226 lung 1.19% | HOP-92 NSCLC -25.9% | NCI-H522 lung -51.3% | 786-0 renal -29.1% | COLO 205 colon -46.4%
inactive: NCI-H322M lung 83.9% | HOP-62 NSCLC 60.2% | NCI-H460 lung 27.1% | A549/ATCC NSCLC 77.1%

N#Cc1ccc(C2C3=C(CCCC3=O)OC3=C2C(=O)c2ccccc2C3=O)cc1 (stereo unspecified)
inactive: NCI-H226 lung 114% | NCI-H322M lung 106% | HOP-62 NSCLC 111% | NCI-H460 lung 103% | HOP-92 NSCLC 76.3% | A549/ATCC NSCLC 108% | 786-0 renal 94.7% | COLO 205 colon 109%
active: NCI-H522 lung 0.737%

COC(=O)c1ccc2c(c1)n(Cc1ccc3ccccc3c1)c[n+]2Cc1ccc2ccccc2c1
active: HOP-92 NSCLC -10.7% | COLO 205 colon 3.66%
inactive: NCI-H226 lung 61.3% | NCI-H322M lung 57.2% | HOP-62 NSCLC 63.8% | NCI-H522 lung 26.3% | A549/ATCC NSCLC 75% | 786-0 renal 70.3%

O=S(=O)(O)c1ccc(N=NSc2ccc3ccccc3c2)cc1
inactive: NCI-H226 lung 106% | NCI-H322M lung 92.8% | HOP-62 NSCLC 108% | HOP-92 NSCLC 86.4% | NCI-H522 lung 97% | A549/ATCC NSCLC 100% | 786-0 renal 102% | COLO 205 colon 108%

CN(C)C1=NCCN1
inactive: NCI-H226 lung 99.4% | NCI-H322M lung 105% | NCI-H460 lung 110% | HOP-92 NSCLC 74.8% | NCI-H522 lung 73.4% | A549/ATCC NSCLC 90% | 786-0 renal 89.6% | COLO 205 colon 111%

COc1cc(/C=C/C(=O)c2ccc(NC(=O)CSc3nnc(-c4cc(OC)c(OC)c(OC)c4)n3-c3ccccc3)cc2)cc(OC)c1OC
inactive: NCI-H322M lung 64.5% | NCI-H460 lung 13% | HOP-92 NSCLC 53.9% | A549/ATCC NSCLC 20.2% | COLO 205 colon 10.2%
active: NCI-H226 lung -64% | HOP-62 NSCLC -9.19% | NCI-H522 lung -4.14% | 786-0 renal -52%

COc1ccc(C(=O)c2cc(OC)c(C)c(OC)c2)cc1OC(=O)CCl
inactive: NCI-H226 lung 104% | NCI-H322M lung 44% | HOP-62 NSCLC 30.2% | HOP-92 NSCLC 75.8% | NCI-H522 lung 16.2% | A549/ATCC NSCLC 28.5% | 786-0 renal 42% | COLO 205 colon 80.8%
active: NCI-H460 lung 7.36%

COCCOCCOCc1n(Cc2ccc3ccccc3c2)c2ccccc2[n+]1Cc1ccc2ccccc2c1
inactive: NCI-H226 lung 17.2% | NCI-H322M lung 40.5% | HOP-62 NSCLC 17.2% | NCI-H460 lung 10.3% | A549/ATCC NSCLC 33.1% | 786-0 renal 23.6%
active: HOP-92 NSCLC -32.1% | NCI-H522 lung -16.6% | COLO 205 colon -60.7%
